# Results filed as inconclusive are left out. Active and inactive are the calls of the source. How the source made its calls, unless noted: active means hit-call score of the fitted dose curve at least 0.9, where 1 is the maximum; inactive means score below 0.9.
# How the values were obtained:
# [1] = molecular target: Hypoxia-inducible factor 1-alpha (Homo sapiens) (UniProt Q16665); test: ATG_HIF1a_CIS: Attagene CIS-FACTORIAL HepG2 Assay for human Hypoxia Inducible Factor 1 (HIF1A) (AID 2282951); conditions: HepG2 Attagene cis-factorial HIF1a reporter transcription; actives raise or lower the signal
# Chain of Hypoxia-inducible factor 1-alpha (Homo sapiens) (Q16665 whole entry, looked up): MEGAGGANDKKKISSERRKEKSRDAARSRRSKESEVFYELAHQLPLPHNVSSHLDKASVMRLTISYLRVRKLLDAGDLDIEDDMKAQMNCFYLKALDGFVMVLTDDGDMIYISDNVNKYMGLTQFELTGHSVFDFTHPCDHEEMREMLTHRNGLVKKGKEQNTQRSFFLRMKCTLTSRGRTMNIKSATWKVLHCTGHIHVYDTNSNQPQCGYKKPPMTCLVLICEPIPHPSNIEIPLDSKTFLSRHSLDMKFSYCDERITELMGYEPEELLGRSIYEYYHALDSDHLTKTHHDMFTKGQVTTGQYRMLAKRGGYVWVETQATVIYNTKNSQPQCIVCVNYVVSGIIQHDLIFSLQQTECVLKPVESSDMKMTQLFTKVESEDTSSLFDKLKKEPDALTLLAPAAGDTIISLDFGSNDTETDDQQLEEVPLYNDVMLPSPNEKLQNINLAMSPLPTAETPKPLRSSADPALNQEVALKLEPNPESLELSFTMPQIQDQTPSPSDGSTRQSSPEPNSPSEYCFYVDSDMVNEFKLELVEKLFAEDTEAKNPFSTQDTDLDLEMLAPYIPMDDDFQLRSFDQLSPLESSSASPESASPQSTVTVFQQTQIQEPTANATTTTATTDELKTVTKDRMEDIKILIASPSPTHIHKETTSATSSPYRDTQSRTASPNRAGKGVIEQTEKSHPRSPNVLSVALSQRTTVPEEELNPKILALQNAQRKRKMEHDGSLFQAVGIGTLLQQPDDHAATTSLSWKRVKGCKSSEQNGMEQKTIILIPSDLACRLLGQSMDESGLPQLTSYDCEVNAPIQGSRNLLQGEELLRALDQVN
# How it was run: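 HepG2 cells transiently transfected with multiple cis-regulated reporter transcription units measure endogenous transcription factor activity. After 24 h exposure, reporter mRNA is quantified by RT-PCR with 6-FAM labelling, HpaI digestion and capillary electrophoresis. Bidirectional fitting against DMSO.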
# [2] = molecular target: Hepatocyte nuclear factor 6 (Homo sapiens) (UniProt Q9UBC0); test: ATG_HNF6_CIS: Attagene CIS-FACTORIAL HepG2 Assay for human Hepatocyte Nuclear Factor 6 (HNF6) (AID 2282952); conditions: HepG2 Attagene cis-factorial HNF6 reporter transcription; actives raise or lower the signal
# Chain of Hepatocyte nuclear factor 6 (Homo sapiens) (Q9UBC0 whole entry, looked up, the tested form may be a part): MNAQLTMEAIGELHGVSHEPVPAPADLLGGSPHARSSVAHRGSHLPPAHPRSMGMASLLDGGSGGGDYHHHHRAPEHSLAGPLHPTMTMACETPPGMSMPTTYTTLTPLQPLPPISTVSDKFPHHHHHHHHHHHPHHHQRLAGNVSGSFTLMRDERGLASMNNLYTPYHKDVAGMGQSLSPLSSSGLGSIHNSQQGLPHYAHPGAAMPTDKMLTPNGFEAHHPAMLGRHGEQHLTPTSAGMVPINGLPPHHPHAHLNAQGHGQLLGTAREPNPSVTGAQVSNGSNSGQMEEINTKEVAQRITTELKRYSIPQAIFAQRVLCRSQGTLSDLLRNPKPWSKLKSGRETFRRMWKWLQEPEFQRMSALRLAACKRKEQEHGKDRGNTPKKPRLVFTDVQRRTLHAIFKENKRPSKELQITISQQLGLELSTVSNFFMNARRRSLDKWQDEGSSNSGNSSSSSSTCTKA
# How it was run: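 Reporter mRNA induction or loss in HepG2 after 24 h exposure; transient cis-MRTU transfection; fragments quantified by capillary electrophoresis; bidirectional analysis, DMSO as negative control.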
# [3] = molecular target: Heat shock factor protein 1 (Homo sapiens) (UniProt Q00613); test: ATG_HSE_CIS: Attagene CIS-FACTORIAL HepG2 Assay for human Heat Shock Transcription Factor 1 (HSE) (AID 2282953); conditions: HepG2 HSE cis-reporter, Attagene RNA transcription; actives raise or lower the signal
# Chain of Heat shock factor protein 1 (Homo sapiens) (Q00613 whole entry, looked up): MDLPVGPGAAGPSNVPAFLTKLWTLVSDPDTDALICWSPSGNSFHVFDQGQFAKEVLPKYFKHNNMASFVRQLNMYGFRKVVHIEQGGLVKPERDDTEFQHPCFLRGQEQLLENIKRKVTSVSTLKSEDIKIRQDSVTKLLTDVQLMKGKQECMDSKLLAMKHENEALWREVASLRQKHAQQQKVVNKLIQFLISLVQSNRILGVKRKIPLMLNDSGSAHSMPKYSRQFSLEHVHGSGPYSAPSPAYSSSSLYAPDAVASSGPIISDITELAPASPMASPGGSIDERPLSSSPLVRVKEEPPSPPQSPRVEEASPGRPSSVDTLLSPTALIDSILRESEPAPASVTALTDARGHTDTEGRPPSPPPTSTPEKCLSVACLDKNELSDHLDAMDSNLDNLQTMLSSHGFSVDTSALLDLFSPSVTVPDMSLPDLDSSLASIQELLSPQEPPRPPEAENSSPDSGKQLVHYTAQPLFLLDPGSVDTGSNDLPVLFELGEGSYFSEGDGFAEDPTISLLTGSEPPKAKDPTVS
# How it was run: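 Reporter mRNA induction in HepG2 is measured 24 h after dosing, using transiently transfected multiplexed cis-regulated reporter units. Signal comes from capillary electrophoresis of labelled RT-PCR products, with DMSO as negative control.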
# [4] = ATG_MRE_CIS: Attagene CIS-FACTORIAL HepG2 Assay for human Metal Responsive Element (MRE) (AID 2282954); conditions: HepG2 MRE cis-reporter transcription, Attagene multiplex; actives raise or lower the signal
# How it was run: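 HepG2 cells transiently transfected with multiple cis-element reporter units measure endogenous MTF1-driven transcription. After 24 h compound exposure, reporter mRNA is quantified by RT-PCR with 6-FAM labelling, HpaI digestion and capillary electrophoresis; bidirectional fits versus DMSO.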
# [5] = molecular target: Paired box protein Pax-6 (Homo sapiens) (UniProt P26367); test: ATG_Pax6_CIS: Attagene CIS-FACTORIAL HepG2 Assay for human Paired Box 6 (PAX6) (AID 2282956); conditions: HepG2 CIS-FACTORIAL PAX6 reporter transcription, RNA readout; actives raise or lower the signal
# Chain of Paired box protein Pax-6 (Homo sapiens) (P26367 whole entry, looked up): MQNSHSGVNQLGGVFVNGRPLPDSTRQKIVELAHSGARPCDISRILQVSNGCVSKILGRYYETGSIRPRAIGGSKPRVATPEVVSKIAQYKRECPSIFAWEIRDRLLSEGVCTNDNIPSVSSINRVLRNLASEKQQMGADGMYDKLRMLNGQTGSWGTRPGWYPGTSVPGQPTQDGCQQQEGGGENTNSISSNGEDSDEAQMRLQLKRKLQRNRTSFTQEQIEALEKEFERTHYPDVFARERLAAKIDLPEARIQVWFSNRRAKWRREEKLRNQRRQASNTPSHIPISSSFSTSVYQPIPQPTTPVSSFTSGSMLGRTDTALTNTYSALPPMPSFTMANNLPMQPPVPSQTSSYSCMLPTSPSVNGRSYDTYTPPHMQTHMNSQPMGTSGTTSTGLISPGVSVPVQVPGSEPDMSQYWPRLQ
# How it was run: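 After twenty-four hours of chemical exposure, transfected HepG2 cells are harvested for RNA. Cis-promoter reporter transcripts are amplified, fluorescently labelled and sized by capillary electrophoresis, with gain and loss of signal scored against DMSO.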
# [6] = ATG_PXRE_CIS: Attagene CIS-FACTORIAL HepG2 Assay for human Pregnane X Receptor Element (PXRE) (AID 2282957); conditions: HepG2 Attagene CIS-FACTORIAL PXRE reporter, mRNA; actives raise or lower the signal
# How it was run: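 Transiently transfected HepG2 cells were dosed and incubated for 24 h. RNA was then isolated, DNase-treated, reverse-transcribed and reporter sequences amplified. Labeled, HpaI-digested fragments were quantified by capillary electrophoresis against DMSO.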
# [7] = ATG_PPRE_CIS: Attagene CIS-FACTORIAL HepG2 Assay for human Peroxisome Proliferator-activated Response Element (PPRE) (AID 2282958); conditions: HepG2 PPRE cis-element reporter, Attagene transcription factor profiling; actives raise or lower the signal
# How it was run: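 HepG2 cells are transiently transfected with multiplexed cis-promoter reporter units to report endogenous PPAR activity. After 24 h dosing, reporter mRNA is read by RT-PCR and capillary electrophoresis. Fitting is bidirectional against DMSO.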
# [8] = ATG_RORE_CIS: Attagene CIS-FACTORIAL HepG2 Assay for human RAR-related Orphan Receptor Element (RORE) (AID 2282959); conditions: HepG2 Attagene cis-factorial RORE reporter, mRNA; actives raise or lower the signal
# How it was run: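 HepG2 cells carrying transiently transfected cis-regulated reporter units; RORE-driven reporter mRNA quantified 24 h post-dosing by RT-PCR, 6-FAM primer extension, HpaI digestion and capillary electrophoresis. Bidirectional fit versus DMSO.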
# [9] = ATG_Sox_CIS: Attagene CIS-FACTORIAL HepG2 Assay for human SRY-box transcription factor (SOX) (AID 2282960); conditions: HepG2 Attagene cis-factorial SOX reporter, mRNA; actives raise or lower the signal
# How it was run: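 HepG2 cells transiently transfected with multiple cis-regulated reporter units, then dosed for 24 h. Reporter mRNA quantified by RT-PCR, fluorescent labelling, HpaI digestion and capillary electrophoresis; bidirectional fit versus DMSO.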
# [10] = molecular target: Transcription factor Sp1 (Homo sapiens) (UniProt P08047); test: ATG_Sp1_CIS: Attagene CIS-FACTORIAL HepG2 Assay for human Specificity Protein 1 (Sp1) (AID 2282961); conditions: HepG2 Sp1 cis-reporter transcription, actives raise or lower the signal
# Chain of Transcription factor Sp1 (Homo sapiens) (P08047 whole entry, looked up): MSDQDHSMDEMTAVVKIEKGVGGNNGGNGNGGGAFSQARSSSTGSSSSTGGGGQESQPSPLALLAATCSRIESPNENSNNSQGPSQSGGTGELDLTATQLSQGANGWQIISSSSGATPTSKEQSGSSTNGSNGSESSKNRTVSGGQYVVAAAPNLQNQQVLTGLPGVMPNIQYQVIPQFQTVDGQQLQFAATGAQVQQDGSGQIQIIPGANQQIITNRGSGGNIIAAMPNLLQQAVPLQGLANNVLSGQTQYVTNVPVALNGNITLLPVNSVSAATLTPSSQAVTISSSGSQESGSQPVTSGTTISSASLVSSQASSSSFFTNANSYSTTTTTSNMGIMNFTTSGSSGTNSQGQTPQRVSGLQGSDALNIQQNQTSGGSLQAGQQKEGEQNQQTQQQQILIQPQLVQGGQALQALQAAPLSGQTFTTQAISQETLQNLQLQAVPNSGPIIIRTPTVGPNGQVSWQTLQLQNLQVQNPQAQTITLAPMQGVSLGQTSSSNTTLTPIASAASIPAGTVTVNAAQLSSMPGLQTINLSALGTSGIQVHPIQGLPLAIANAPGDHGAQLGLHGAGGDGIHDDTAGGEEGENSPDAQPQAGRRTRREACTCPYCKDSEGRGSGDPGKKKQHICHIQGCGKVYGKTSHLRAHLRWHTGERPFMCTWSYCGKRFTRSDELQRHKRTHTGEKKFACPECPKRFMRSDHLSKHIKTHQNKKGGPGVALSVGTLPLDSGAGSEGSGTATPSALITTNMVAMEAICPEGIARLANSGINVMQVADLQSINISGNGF
# How it was run: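 HepG2 cells transiently transfected with multiplexed cis-regulated reporter constructs, chemical exposure 24 h. Reporter mRNA quantified by RT-PCR with capillary electrophoresis; bidirectional fit relative to DMSO.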
# [11] = ATG_SREBP_CIS: Attagene CIS-FACTORIAL HepG2 Assay for human Sterol Regulatory Element Binding (SREBP) (AID 2282962); conditions: HepG2 Attagene cis-factorial SREBP reporter, mRNA; actives raise or lower the signal
# How it was run: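 Twenty-four hours after chemical dosing of transfected HepG2 cultures, reporter RNA was converted to cDNA, amplified, end-labelled with 6-FAM and resolved by capillary electrophoresis. Responses were fitted relative to DMSO.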
# [12] = molecular target: Signal transducer and activator of transcription 3 (Homo sapiens) (UniProt P40763); test: ATG_STAT3_CIS: Attagene CIS-FACTORIAL HepG2 Assay for human Signal Transducer and Activator of Transcription 3 (STAT3) (AID 2282963); conditions: HepG2, Attagene cis-factorial STAT3 reporter transcription; actives raise or lower the signal
# Chain of Signal transducer and activator of transcription 3 (Homo sapiens) (P40763 whole entry, looked up): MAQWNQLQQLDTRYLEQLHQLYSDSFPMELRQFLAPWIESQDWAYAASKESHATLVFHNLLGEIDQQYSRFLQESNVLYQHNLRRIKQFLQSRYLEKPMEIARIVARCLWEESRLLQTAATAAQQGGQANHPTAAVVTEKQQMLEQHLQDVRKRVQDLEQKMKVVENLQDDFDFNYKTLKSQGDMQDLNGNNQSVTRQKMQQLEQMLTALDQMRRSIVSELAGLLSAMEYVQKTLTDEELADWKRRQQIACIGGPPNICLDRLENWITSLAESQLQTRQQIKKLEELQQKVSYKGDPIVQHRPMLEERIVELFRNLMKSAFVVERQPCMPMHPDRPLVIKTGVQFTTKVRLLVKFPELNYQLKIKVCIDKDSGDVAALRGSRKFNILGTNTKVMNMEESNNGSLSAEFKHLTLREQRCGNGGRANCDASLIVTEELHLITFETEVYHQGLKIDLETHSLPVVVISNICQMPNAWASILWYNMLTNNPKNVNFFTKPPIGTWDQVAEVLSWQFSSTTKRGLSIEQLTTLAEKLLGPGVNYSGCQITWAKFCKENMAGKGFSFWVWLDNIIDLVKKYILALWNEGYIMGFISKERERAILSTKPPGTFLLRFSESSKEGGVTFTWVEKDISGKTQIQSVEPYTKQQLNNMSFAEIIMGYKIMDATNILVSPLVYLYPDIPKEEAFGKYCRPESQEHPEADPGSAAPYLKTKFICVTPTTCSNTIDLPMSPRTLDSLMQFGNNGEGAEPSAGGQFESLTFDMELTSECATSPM
# How it was run: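 HepG2 cells transiently transfected with cis-element-driven multiple reporter transcription units; after 24 h chemical exposure, reporter mRNA measured by RT-PCR, 6-FAM primer-extension labelling, HpaI digestion and capillary electrophoresis. Bidirectional fitting versus DMSO baseline.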
# [13] = ATG_TA_CIS: Attagene CIS-FACTORIAL HepG2 Assay for human TA Basal Promoter (AID 2282964); conditions: HepG2 Attagene CIS-factorial TA basal promoter reporter; actives raise or lower the signal
# How it was run: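 Cis-factorial format in HepG2: reporters report endogenous factors, not chimeric Gal4 fusions. After 24 h treatment, reporter transcripts were measured by RT-PCR-capillary electrophoresis fluorescence, analysed bidirectionally versus DMSO.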
# [14] = ATG_TCF_b_cat_CIS: Attagene CIS-FACTORIAL HepG2 Assay for human T-Cell-Factor with beta-catenin (TCF/b-cat) (AID 2282965); conditions: HepG2 TCF/beta-catenin cis-reporter transcription, actives raise or lower the signal
# How it was run: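 HepG2 cells transiently transfected with multiple cis-promoter-regulated reporter transcription units, so endogenous transcription factor activity is measured. Reporter mRNA read 24 hours after dosing by RT-PCR, fluorescent labelling and capillary electrophoresis; bidirectional fitting against DMSO.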
# [15] = ATG_TAL_CIS: Attagene CIS-FACTORIAL HepG2 Assay for human TAL Basal Promoter (AID 2282966); conditions: HepG2 Attagene cis-factorial TAL promoter reporter; actives raise or lower the signal;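 further: background control endpoint measuring basal TAL promoter reporter mRNA not a specific factor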
# How it was run: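 Readout: reporter mRNA, fluorescence by CE. System: HepG2, transient multi-reporter transfection, endogenous TF activity. Exposure: 24 h. Analysis: bidirectional, DMSO-normalized; background control.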
# [16] = ATG_TGFb_CIS: Attagene CIS-FACTORIAL HepG2 Assay for human Transforming Growth Factor (TGF) (AID 2282967); conditions: HepG2 Attagene CIS TGFb reporter, mRNA transcription; actives raise or lower the signal
# How it was run: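 Multiplexed cis-reporter HepG2 system, 24 h treatment; mRNA induction read by fluorescence after RT-PCR and CE; DMSO negative control, bidirectional curve fitting.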
# [17] = molecular target: Estrogen receptor (Homo sapiens) (UniProt P03372); test: ATG_ERa_TRANS: Attagene TRANS-FACTORIAL HepG2 Assay for human Estrogen Receptor alpha (ERa) (AID 2282970; active means hit-call score of the fitted dose curve at least 0.9, where 1 is the maximum); conditions: HepG2 Attagene TRANS ERa GAL4 reporter, mRNA
# Chain of Estrogen receptor (Homo sapiens) (P03372 whole entry, looked up, the tested form may be a part): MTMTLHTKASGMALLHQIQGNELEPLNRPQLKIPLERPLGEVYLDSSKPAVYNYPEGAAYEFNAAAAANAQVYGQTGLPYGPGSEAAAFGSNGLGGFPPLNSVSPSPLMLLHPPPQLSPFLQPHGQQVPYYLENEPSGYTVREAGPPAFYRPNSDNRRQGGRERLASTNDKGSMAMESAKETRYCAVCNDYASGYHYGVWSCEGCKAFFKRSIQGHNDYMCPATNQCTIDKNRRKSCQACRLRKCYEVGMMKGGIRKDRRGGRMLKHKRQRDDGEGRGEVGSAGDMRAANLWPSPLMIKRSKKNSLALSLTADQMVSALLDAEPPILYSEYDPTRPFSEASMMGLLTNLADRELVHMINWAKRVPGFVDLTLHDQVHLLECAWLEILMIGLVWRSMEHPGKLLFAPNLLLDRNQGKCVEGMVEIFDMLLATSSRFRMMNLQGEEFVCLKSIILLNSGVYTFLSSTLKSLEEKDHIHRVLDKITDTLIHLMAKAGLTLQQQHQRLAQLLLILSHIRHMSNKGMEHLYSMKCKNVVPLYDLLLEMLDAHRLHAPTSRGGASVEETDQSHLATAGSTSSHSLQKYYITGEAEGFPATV
# How it was run: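 Transactivation via ERa-Gal4 chimera in HepG2; 24 hour incubation; reporter mRNA detected by fluorescence RT-PCR and capillary electrophoresis.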
# [18] = ATG_PBREM_CIS: Attagene CIS-FACTORIAL HepG2 Assay for human Phenobarbital-responsive Enhancer Module (PBREM) (AID 2282955); conditions: HepG2 PBREM cis-reporter, Attagene multiplexed transcription; actives raise or lower the signal
# How it was run: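 HepG2 cells transiently transfected with multiple cis-regulated reporter units measure endogenous transcription factor activity; 24 h compound exposure. Reporter mRNA quantified by RT-PCR, fluorescent labelling, HpaI digestion and capillary electrophoresis; bidirectional fit versus DMSO.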
# [19] = molecular target: Nuclear receptor subfamily 1 group I member 3 (Homo sapiens) (UniProt Q14994); test: ATG_CAR_TRANS: Attagene TRANS-FACTORIAL HepG2 Assay for human Constitutive Androstane Receptor (CAR) (AID 2282969; active means hit-call score of the fitted dose curve at least 0.9, where 1 is the maximum;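 further: activators raise reporter mRNA above DMSO so AC50 marks induction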); conditions: HepG2 Attagene TRANS-FACTORIAL CAR reporter
# Chain of Nuclear receptor subfamily 1 group I member 3 (Homo sapiens) (Q14994 whole entry, looked up, the tested form may be a part): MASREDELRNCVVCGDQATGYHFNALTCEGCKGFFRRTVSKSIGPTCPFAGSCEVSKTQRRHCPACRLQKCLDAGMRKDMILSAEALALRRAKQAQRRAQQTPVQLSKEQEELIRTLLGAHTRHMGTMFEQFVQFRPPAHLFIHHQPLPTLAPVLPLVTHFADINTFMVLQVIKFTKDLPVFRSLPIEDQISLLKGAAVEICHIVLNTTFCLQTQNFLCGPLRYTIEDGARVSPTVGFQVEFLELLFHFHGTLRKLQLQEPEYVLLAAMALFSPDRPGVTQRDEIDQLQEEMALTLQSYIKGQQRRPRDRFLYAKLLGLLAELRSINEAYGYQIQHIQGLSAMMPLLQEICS
# How it was run: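 HepG2 cells transiently transfected with multiplexed GAL4-UAS reporter units expressing chimeric NR-Gal4 proteins; compound exposure 24 h. Reporter mRNA measured by RT-PCR, 6-FAM labelling, HpaI digestion and capillary electrophoresis; gain-of-signal fitted against DMSO baseline.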
# [20] = ATG_VDRE_CIS: Attagene CIS-FACTORIAL HepG2 Assay for human Vitamin D Receptor Element (VDRE) (AID 2282968); conditions: HepG2 VDRE cis-reporter transcription, actives raise or lower the signal
# How it was run: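 HepG2 cells transiently transfected with cis-element reporter units, dosed 24 h; reporter mRNA measured by RT-PCR, 6-FAM labeling, HpaI digestion and capillary electrophoresis. Activity fitted bidirectionally against DMSO baseline.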
smiles,measurement,setting,value
N#Cc1ccncc1,outcome,[1],inactive
same,outcome,[2],inactive
same,outcome,[3],inactive
same,outcome,[4],inactive
same,outcome,[5],inactive
same,outcome,[6],inactive
same,outcome,[7],inactive
same,outcome,[8],inactive
same,outcome,[9],inactive
same,outcome,[10],inactive
same,outcome,[11],inactive
same,outcome,[12],inactive
same,outcome,[13],inactive
same,outcome,[14],inactive
same,outcome,[15],inactive
same,outcome,[16],inactive
same,outcome,[17],inactive
O=[N+]([O-])c1c2ccccc2cc2ccccc12,outcome,[1],inactive
same,outcome,[2],inactive
same,outcome,[3],inactive
same,outcome,[4],inactive
same,outcome,[18],inactive
same,AC50,[6],3.8 µM (active)
same,outcome,[8],inactive
same,outcome,[9],inactive
same,outcome,[10],inactive
same,outcome,[11],inactive
same,outcome,[12],inactive
same,outcome,[13],inactive
same,outcome,[14],inactive
same,outcome,[15],inactive
same,outcome,[16],inactive
same,outcome,[19],inactive
same,AC50,[17],5.59 µM (active)
C=C(C)[C@@H]1CC=C(C=O)CC1,outcome,[1],inactive
same,outcome,[2],inactive
same,outcome,[3],inactive
same,AC50,[4],85.2 µM (active)
same,outcome,[5],inactive
same,AC50,[6],9.25 µM (active)
same,outcome,[7],inactive
same,outcome,[8],inactive
same,outcome,[9],inactive
same,outcome,[10],inactive
same,outcome,[11],inactive
same,outcome,[12],inactive
same,outcome,[13],inactive
same,outcome,[14],inactive
same,outcome,[15],inactive
same,outcome,[16],inactive
same,outcome,[20],inactive
same,outcome,[17],inactive
O=C(CBr)c1ccc(O)cc1,outcome,[1],inactive
same,outcome,[2],inactive
same,outcome,[3],inactive
same,outcome,[4],inactive
same,outcome,[6],inactive
same,outcome,[8],inactive
same,outcome,[9],inactive
same,outcome,[10],inactive
same,outcome,[11],inactive
same,outcome,[12],inactive
same,outcome,[13],inactive
same,outcome,[14],inactive
same,outcome,[15],inactive
same,outcome,[16],inactive
same,outcome,[20],inactive
O=[N+]([O-])c1ccc(Nc2ccccc2)cc1,outcome,[1],inactive
same,outcome,[2],inactive
same,outcome,[3],inactive
same,AC50,[18],23.8 µM (active)
same,outcome,[5],inactive
same,AC50,[6],26.9 µM (active)
same,outcome,[8],inactive
same,outcome,[9],inactive
same,outcome,[10],inactive
same,outcome,[11],inactive
same,outcome,[12],inactive
same,outcome,[13],inactive
same,outcome,[14],inactive
same,outcome,[15],inactive
same,outcome,[16],inactive
same,AC50,[20],19.2 µM (active)
same,outcome,[17],inactive
OCCCCO,outcome,[1],inactive
same,outcome,[2],inactive
same,outcome,[3],inactive
same,outcome,[18],inactive
same,AC50,[6],59 µM (active)
same,outcome,[7],inactive
same,outcome,[8],inactive
same,outcome,[9],inactive
same,outcome,[10],inactive
same,outcome,[11],inactive
same,outcome,[12],inactive
same,outcome,[13],inactive
same,outcome,[14],inactive
same,outcome,[15],inactive
same,outcome,[16],inactive
same,outcome,[20],inactive
Oc1ccc(Cc2ccc(O)cc2)cc1,outcome,[1],inactive
same,outcome,[2],inactive
same,outcome,[4],inactive
same,outcome,[18],inactive
same,AC50,[6],61.6 µM (active)
same,AC50,[7],38.8 µM (active)
same,outcome,[8],inactive
same,outcome,[9],inactive
same,outcome,[10],inactive
same,outcome,[11],inactive
same,outcome,[12],inactive
same,outcome,[13],inactive
same,outcome,[14],inactive
same,outcome,[15],inactive
same,outcome,[16],inactive
COc1ccc([N+](=O)[O-])cc1O,outcome,[1],inactive
same,outcome,[2],inactive
same,outcome,[3],inactive
same,outcome,[6],inactive
same,outcome,[7],inactive
same,outcome,[8],inactive
same,outcome,[9],inactive
same,outcome,[10],inactive
same,outcome,[11],inactive
same,outcome,[12],inactive
same,outcome,[13],inactive
same,outcome,[14],inactive
same,outcome,[15],inactive
same,outcome,[16],inactive
same,outcome,[20],inactive
same,outcome,[17],inactive

# From PubChem BioAssay (EPA / NIEHS)
